PubChem BioAssay AID1963315 (National Center for Advancing Translational Sciences (NCATS), 2024)
Inconclusive results are not listed. Calls of active or inactive are those of the source. Calls follow the shape of the full dose curve.

The compounds below were run against Tyrosine-protein kinase ABL1 (Homo sapiens) (UniProt P00519) (assay: ABL1 kinase (ABL1-N-HiBiT) SDR gain of signal screen). Settings: Purified ABL1-N-HiBiT enzyme, Nano-Glo HiBiT luminescence, 30 min compound incubation; series mostly up to 32.9 µM; activity change, gain of signal: at the top concentration.
Method in brief: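 Gain-of-signal luminescence after Nano-Glo HiBiT detection (10 min, room temperature) measures compound binding to 10 nM ABL1-N-HiBiT, which had been incubated 30 min with compound at room temperature, light-protected, without ATP.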

Chain of Tyrosine-protein kinase ABL1 (Homo sapiens) (P00519 whole entry, looked up): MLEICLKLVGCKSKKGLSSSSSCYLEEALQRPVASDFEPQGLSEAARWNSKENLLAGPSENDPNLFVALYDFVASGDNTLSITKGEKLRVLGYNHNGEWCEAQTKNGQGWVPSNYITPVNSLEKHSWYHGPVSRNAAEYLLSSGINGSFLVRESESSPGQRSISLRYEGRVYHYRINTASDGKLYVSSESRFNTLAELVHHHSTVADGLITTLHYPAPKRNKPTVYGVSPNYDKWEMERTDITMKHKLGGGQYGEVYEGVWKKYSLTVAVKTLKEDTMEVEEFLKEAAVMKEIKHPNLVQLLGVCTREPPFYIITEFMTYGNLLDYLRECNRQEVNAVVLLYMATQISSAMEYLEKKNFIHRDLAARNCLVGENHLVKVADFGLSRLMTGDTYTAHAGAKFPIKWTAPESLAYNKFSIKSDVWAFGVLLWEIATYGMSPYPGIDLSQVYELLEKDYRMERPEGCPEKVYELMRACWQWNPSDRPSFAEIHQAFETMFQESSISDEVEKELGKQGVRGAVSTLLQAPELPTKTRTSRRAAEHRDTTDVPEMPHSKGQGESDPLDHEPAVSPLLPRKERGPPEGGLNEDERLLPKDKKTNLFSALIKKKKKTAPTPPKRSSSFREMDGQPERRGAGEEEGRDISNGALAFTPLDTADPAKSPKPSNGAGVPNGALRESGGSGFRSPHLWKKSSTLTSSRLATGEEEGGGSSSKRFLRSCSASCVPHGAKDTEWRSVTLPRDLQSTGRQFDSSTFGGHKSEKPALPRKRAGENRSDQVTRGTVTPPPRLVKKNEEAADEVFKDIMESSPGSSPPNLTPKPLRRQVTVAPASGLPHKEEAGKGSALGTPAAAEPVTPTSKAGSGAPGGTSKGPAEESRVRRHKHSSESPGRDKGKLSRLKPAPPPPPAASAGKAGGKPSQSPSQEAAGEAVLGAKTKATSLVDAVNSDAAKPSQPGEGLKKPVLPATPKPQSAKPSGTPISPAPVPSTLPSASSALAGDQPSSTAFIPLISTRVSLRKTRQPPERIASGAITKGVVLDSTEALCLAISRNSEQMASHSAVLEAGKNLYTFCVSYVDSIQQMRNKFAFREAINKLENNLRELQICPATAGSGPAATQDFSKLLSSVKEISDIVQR

Structure (SMILES) | activity change, gain of signal | Potency
O=C(Nc1ccc(OC(F)(F)F)cc1)c1sccc1NCc1ccnc2ccccc12 | 19.1% (inactive) | 
CCCS(=O)(=O)Nc1ccc(F)c(C(=O)c2c[nH]c3ncc(Cl)cc23)c1F |  | 9320 nM (active)
COc1ccccc1-c1c[nH]c2ncc(-c3cncc(C(=O)N(C)C)c3)cc12 |  | 3.04 nM (active)
Cc1sc2c(c1C)C(c1ccc(Cl)cc1)=N[C@@H](CC(=O)Nc1ccc(OCCOCCOCCOCCNc3cccc4c3C(=O)N(C3CCC(=O)NC3=O)C4=O)cc1)c1nnc(C)n1-2 (some centres not stated) | 4.83% (inactive) | 
COc1cc2ncnc(-n3nc(-c4ccccn4)nc3N)c2cc1OC |  | 111 nM (active)
CCn1c(=O)c(-c2ccc(Cl)cc2Cl)cc2cnc(Nc3ccc(N4CCNCC4)c(F)c3)nc21 |  | 6.77 nM (active)
O=C(NOCC(O)CO)c1cc(Br)c(F)c(F)c1Nc1ccc(I)cc1F (configuration not stated) | -2.82% (inactive) | 
COc1cc(N2CCN(C)CC2)ccc1Nc1nc(N)c(C(=O)c2c(Cl)cccc2Cl)s1 | 1.1% (inactive) | 
NC1CCC(Nc2nc(Nc3ccc(C(=O)N4CCCCC4)cc3)c3ncn(-c4cccc(F)c4)c3n2)CC1 (configuration not stated) |  | 255 nM (active)
CCCCNc1ncc2c(-c3ccc(S(=O)(=O)N4CCOCC4)cc3)nn(C3CCC(O)CC3)c2n1 (configuration not stated) |  | 1520 nM (active)
CO[C@H]1/C=C/O[C@@]2(C)Oc3c(C)c(O)c4c(O)c(c(/C=N\N5CCN(C6CCCC6)CC5)c(O)c4c3C2=O)NC(=O)/C(C)=C\C=C\[C@H](C)[C@H](O)[C@@H](C)[C@@H](O)[C@@H](C)[C@H](OC(C)=O)[C@@H]1C | -35.9% (inactive) | 
Cc1cc(Nc2ncc3c(n2)N(C)C(=O)N(c2cc(NC(=O)c4cccc(C(F)(F)F)c4)ccc2C)C3)n(C)n1 |  | 31.2 nM (active)
